Measurements reported in PubChem BioAssay AID2685 (National Center for Advancing Translational Sciences (NCATS), 2010).
Hit rate of the full screen: of about 320,000 compounds, about 2,100 (0.66%) were called active. Another 53% or so got no clear call; they are omitted. This is one part of a sample in which actives are shown more often than they occur. Calls come from the whole dose curve; as a rule, active = well fitted inhibition curve with a large enough effect in the signal ratio, with a control signal flat (not every such curve was filed as active); inconclusive = small, poorly fitted or top-dose-only effect, or effect the other way, or a change in a side signal; inactive = flat fitted curve, though single readings scatter; the % refers to the signal ratio.

Experiment: qHTS Assay for Lipid Storage Modulators in Drosophila S3 Cells;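 for cell number change: cells counted by Cell Tracker Red CMTPX staining in the red channel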
Conditions: BODIPY lipid droplet fluorescence, 18-24 h, cells fed with added oleic acid; cell number change: measured here: cell count max response; series mostly up to 46.1 µM
Method in brief: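 Laser-scanning cytometry quantifies lipid droplet accumulation (500–530 nm total intensity; droplet/cell object ratio) in oleic acid-fed (400 uM added) Drosophila S3 cells treated with a concentration series. 20 uM Triacsin C defined 100% inhibition.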
Potency is the fitted concentration of half-maximal effect.

**Q.** With `O=[N+]([O-])c1cccnc1NCCNc1ncc(C(F)(F)F)cc1Cl` as the compound, how does the Potency read?
**A.** Its Potency is “inactive”.

**Q.** And the cell number change?
**A.** The cell number change was -29.3%.

**Q.** With `COc1ccc(C/C(N)=N/n2cnnc2)cc1Cl` as the compound, how does the Potency read?
**A.** The Potency was “inactive”.

**Q.** With `Cc1c(CNCCc2ccc(Cl)cc2)c(C(=O)O)c(C)n1Cc1ccccc1` as the compound, how does the Potency read?
**A.** The Potency was “inactive”.

**Q.** With `Cc1cc(C(c2nnnn2Cc2ccccc2)N2CCOCC2)c(C)n1-c1ccc2c(c1)OCO2` (stereo not given) as the compound, how does the Potency read?
**A.** The Potency was “inactive”.

**Q.** What about the cell number change of the same compound?
**A.** Its cell number change is -6.63%.

**Q.** Which Potency does the source give for `COc1cccc(CN2C(=O)C(C)N(C(=O)c3ccccc3)c3ccccc32)c1` (stereo not given) here?
**A.** The Potency was “inactive”.

**Q.** What about the cell number change of the same compound?
**A.** Its cell number change is -9.22%.

**Q.** With `CCc1nn(CCCC(=O)N2CCN(c3cccc(C)c3C)CC2)c(=O)c2cc3occc3n12` as the compound, how does the Potency read?
**A.** The Potency was “inactive”.

**Q.** For `COc1cccc(NC(=O)CN(C)C(=O)c2ccccc2-c2nc3ccccc3s2)c1`, which Potency is on record?
**A.** The Potency was “inactive”.

**Q.** And the cell number change?
**A.** Its cell number change is -6.15%.

**Q.** What does the source list for `Cn1ccs/c1=N\S(=O)(=O)c1ccc(C(C)(C)C)cc1`?
**A.** Potency: 16.4 µM (active); cell number change: -15.3%

**Q.** With `O=C(NCCCN1CCCCC1)c1ccc(CS(=O)c2ccc(F)cc2)o1` (stereo not given) as the compound, how does the Potency read?
**A.** The Potency was “inactive”.

**Q.** With `O=C1N=C(N2CCN(c3cccc4ccccc34)CC2)S/C1=C/c1cccs1` as the compound, how does the Potency read?
**A.** Its Potency is “inactive”.

**Q.** For `CCOCCCNc1nc(-c2ccccc2)nc2ccccc12`, which Potency is on record?
**A.** Its Potency is 4.61 µM (active).

**Q.** And the cell number change?
**A.** Its cell number change is 9.97%.

**Q.** For `COc1ccccc1CC(=O)Nc1cc(OC)c(NC(=O)c2ccccc2)cc1OC`, which Potency is on record?
**A.** The Potency was “inactive”.

**Q.** And the cell number change?
**A.** The cell number change was -14.4%.

**Q.** Which Potency does the source give for `O=C(Nc1ccnn1C1CCN(Cc2ccc(O)c(Cl)c2)CC1)C1CCCC1` here?
**A.** The Potency was “inactive”.

**Q.** What about the cell number change of the same compound?
**A.** The cell number change was 6.1%.

**Q.** With `CCCN1CCN(C(=O)c2nn(-c3ccc(OC)cc3)c(=O)c3c2c2ccccc2n3C)CC1` as the compound, how does the Potency read?
**A.** Its Potency is “inactive”.

**Q.** And the cell number change?
**A.** The cell number change was -5.33%.

**Q.** Which results are given for `COc1cc(-c2cc(-c3ccc(N)cc3)[nH]c(=O)c2C#N)cc(OC)c1OC`?
**A.** Potency: inactive; cell number change: 28%

**Q.** What does the source list for `O=C(CCSc1ccccc1)Nc1ccccc1Br`?
**A.** Potency: inactive; cell number change: 3.05%

**Q.** Which Potency does the source give for `CCOC(=O)C(NC(C)=O)(Nc1ccc(F)cc1)C(F)(F)F` (stereo not given) here?
**A.** The Potency was “inactive”.

**Q.** What about the cell number change of the same compound?
**A.** The cell number change was -0.408%.

**Q.** What does the source list for `O=C1NC2(CCCCC2)Cc2ccccc21`?
**A.** Potency: inactive; cell number change: 2.36%

**Q.** For `Cc1ccccc1-c1nnc(SCC(=O)N2CCCC2)o1`, which Potency is on record?
**A.** Its Potency is “inactive”.

**Q.** And the cell number change?
**A.** Its cell number change is 9.17%.

**Q.** For `O=C(NCC(=O)N(Cc1cccs1)C(C(=O)NC1CCCC1)c1ccncc1)c1ccco1` (stereo not given), which Potency is on record?
**A.** The Potency was “inactive”.

**Q.** Which Potency does the source give for `O=C(O)c1cccc2c1C(=O)c1ccc(-c3ccc(F)cc3F)cc1S2(=O)=O` here?
**A.** The Potency was “inactive”.

**Q.** And the cell number change?
**A.** The cell number change was 1.93%.

**Q.** Which Potency does the source give for `Cc1ccccc1CN1CCNC1=O` here?
**A.** Its Potency is “inactive”.

**Q.** With `CCN1CCCC1CNC(=O)c1cn(C)c2ccc(S(=O)(=O)N3CCCCCC3)cc2c1=O` (stereo not given) as the compound, how does the Potency read?
**A.** Its Potency is “inactive”.

**Q.** And the cell number change?
**A.** Its cell number change is 3.92%.

**Q.** For `CCOC(=O)[C@H]1[C@H]2COc3ccc(Cl)cc3[C@@H]2N2C(=O)c3cc(C)ccc3NC(=O)[C@@]12C`, which Potency is on record?
**A.** The Potency was 1.64 µM (active).

**Q.** Which results are given for `COc1ccc(Br)cc1C(=O)NC(=S)Nc1ccc2[nH]c(=O)[nH]c2c1`?
**A.** Potency: inactive; cell number change: -29.5%

**Q.** What does the source list for `CCOC(=O)C1=C(C)NC(=O)NC1C` (stereo not given)?
**A.** Potency: 5.17 µM (active); cell number change: -10.2%

**Q.** With `CCOc1ccccc1OCC(=O)Oc1ccc(C)c(C)c1` as the compound, how does the Potency read?
**A.** The Potency was “inactive”.

**Q.** And the cell number change?
**A.** The cell number change was 18.7%.

**Q.** With `COc1cc(NC(=O)CCc2nnc3ccc(N4CCN(c5cccc(OC)c5)CC4)nn23)cc(OC)c1` as the compound, how does the Potency read?
**A.** The Potency was “inactive”.

**Q.** And the cell number change?
**A.** The cell number change was -21.5%.

**Q.** With `CN(c1ccc(C(=O)N2CCCCC2)cc1)S(=O)(=O)c1ccccc1` as the compound, how does the Potency read?
**A.** Its Potency is “inactive”.

**Q.** And the cell number change?
**A.** Its cell number change is -27%.

**Q.** Which Potency does the source give for `N/C(Cc1ccc([N+](=O)[O-])cc1)=N\OC(=O)c1ccc(Br)cc1` here?
**A.** Its Potency is 8.2 µM (active).

**Q.** What about the cell number change of the same compound?
**A.** The cell number change was 0.393%.

**Q.** For `Cc1[nH]n(-c2ccccc2)c(=O)c1N=Nc1ccc(C(N)=O)cc1`, which Potency is on record?
**A.** Its Potency is “inactive”.

**Q.** And the cell number change?
**A.** Its cell number change is 15.5%.

**Q.** Which results are given for `CC(=O)c1ccc([N+](=O)[O-])c(CS(=O)(=O)c2ccc(Cl)cc2)c1`?
**A.** Potency: inactive; cell number change: 12.3%

**Q.** With `COc1ccc(CCNC(=O)/C=C/c2ccc(OC)c(S(=O)(=O)N3CCOCC3)c2)cc1` as the compound, how does the Potency read?
**A.** The Potency was “inactive”.

**Q.** What about the cell number change of the same compound?
**A.** Its cell number change is 7.46%.

**Q.** With `Cn1c(=O)c(C(=O)NCc2ccccc2)c(O)c2ccccc21` as the compound, how does the Potency read?
**A.** The Potency was “inactive”.

**Q.** What does the source list for `O=C(O)CSC1c2ccccc2C(=O)N1Cc1ccccc1` (stereo not given)?
**A.** Potency: inactive; cell number change: -11.8%

**Q.** What does the source list for `CCCN1CCN(CCCNC(=O)c2ccc3nc(N4CCC(C)CC4)sc3c2)CC1`?
**A.** Potency: inactive; cell number change: -11.1%

**Q.** For `COC(=O)CC(NC(=O)C1CC1)c1ccc2c(c1)OCO2` (stereo not given), which Potency is on record?
**A.** The Potency was “inactive”.

**Q.** With `COC(=O)c1c(C)[nH]c(C(=O)/C=C/c2ccc(C)cc2)c1C` as the compound, how does the Potency read?
**A.** Its Potency is “inactive”.

**Q.** And the cell number change?
**A.** The cell number change was 11.4%.

**Q.** What does the source list for `CCN1C(=O)[C@@H]2[C@@H](c3ccc(-c4ccc(OC)cc4)c(OC)c3)N3CCCC[C@@]3(C(=O)OC)[C@@H]2C1=O`?
**A.** Potency: 9.2 µM (active); cell number change: 24.8%

**Q.** Which Potency does the source give for `Cn1c(=O)c2sccc2n2c(CCCC(=O)NCc3ccco3)nnc12` here?
**A.** Its Potency is “inactive”.

**Q.** What about the cell number change of the same compound?
**A.** Its cell number change is -10.3%.

**Q.** Which results are given for `COc1ccc(Cl)cc1S(=O)(=O)N1CCC(C(=O)NCC2CCCO2)CC1` (stereo not given)?
**A.** Potency: inactive; cell number change: 6.08%

**Q.** For `Cc1ccc(C(=O)Nc2cc3c(cc2N2CCCCC2)n(C)c(=O)n3C)cc1`, which Potency is on record?
**A.** The Potency was “inactive”.

**Q.** What about the cell number change of the same compound?
**A.** Its cell number change is -8.73%.

**Q.** With `O=C(CSc1ccc([N+](=O)[O-])cn1)Nc1nccs1` as the compound, how does the Potency read?
**A.** The Potency was 18.4 µM (active).

**Q.** What about the cell number change of the same compound?
**A.** The cell number change was 2.83%.

**Q.** For `N/C(CCN1CCOCC1)=N/O`, which Potency is on record?
**A.** Its Potency is “inactive”.

**Q.** And the cell number change?
**A.** Its cell number change is -8.53%.

**Q.** Which Potency does the source give for `C(=N\Nc1nc2ccccc2[nH]1)/c1ccccc1` here?
**A.** Its Potency is “inactive”.

**Q.** And the cell number change?
**A.** The cell number change was -28.7%.

**Q.** Which results are given for `O=C(C1COc2ccccc2O1)N1CCN(c2ccccc2O)CC1` (stereo not given)?
**A.** Potency: inactive; cell number change: -2.02%

**Q.** For `CCOC(=O)N1CCN(C(=O)c2ccc3c(=O)n(CCc4ccccc4)c(=O)[nH]c3c2)CC1`, which Potency is on record?
**A.** The Potency was “inactive”.

**Q.** What does the source list for `CN1C(C(=O)NCc2ccccc2)CC2Cn3c(nc4cc(Cl)c(Cl)cc43)C21` (stereo not given)?
**A.** Potency: inactive; cell number change: 23.6%
